For 25 molecules, inhibition results are on record in PubChem BioAssay AID449762 (Southern Research Specialized Biocontainment Screening …, 2010).

Out of some 330,000 compounds screened, about 1,900 (0.58%) were called active. About 4% were inconclusive and are not listed. These entries were drawn from the full list. Measured potencies and affinities stand elsewhere. A number with no mark means an inactive call. No stated cut-off is given here; in the data, inconclusive means inhibition above about 70% without an active follow-up result; inactive means below that.

This experiment in a line: M. tuberculosis growth inhibition, HTS (AID 449762).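 Further: bacterial growth assessed after seven days of incubation.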 The conditions noted are these: M. tuberculosis H37Rv growth inhibition, 7H9 media; at 25 µM; active compounds read high.
As to `CCCCCOc1ccc(NS(C)(=O)=O)cc1`, the inhibition is -0.68%. As for `CCCOc1ccc(NC2=CC(=O)CC(C)(C)C2)cc1`, the figure is 0.84%. Under `COc1ccccc1NS(=O)(=O)c1ccc(O)c(C(=O)OCc2cccc([N+](=O)[O-])c2)c1` stands -3.81%; under `O=C(NCC1CCCO1)C(c1cccs1)N(Cc1ccccc1)C(=O)c1ccc(-c2ccccc2)[nH]1` (stereo not given), 14.9%; under `O=C(NCC1CCCO1)C(c1cccs1)N(Cc1cccs1)C(=O)c1ccc(-c2ccccc2)[nH]1` (stereo not given), 0.19%.

As for `COc1cc(NC(=S)NCCCO)c(OC)cc1Cl`, the inhibition was -4.61%.

For `CC(=O)c1ccc(C(=O)N2CCCC(CCC(=O)N(C)CCc3ccccn3)C2)s1` (stereo not given), the inhibition is -4.61%. As for `Cc1c(CN2CCC(CO)(Cc3ccccc3)CC2)c2ccccc2n1C`, the figure is -7.19%.

As for `OCC1(Cc2cccc(C(F)(F)F)c2)CCN(Cc2cc(F)cc(F)c2)CC1`, the inhibition is 14%. Under `O=C(CN(C(=O)CCC(=O)Nc1nccs1)c1ccc(F)cc1)NCc1ccccc1` stands -3.51%; under `CCOC(=O)Cn1cc(-c2ccccc2)nn1`, -3.68%.

Regarding `O=c1cc(O)c2sc3nc(-c4ccccc4)cc(C(F)(F)F)c3c2[nH]1`, the inhibition was 5.22%. Under `Cc1cc(C(F)(F)F)c2c(n1)sc1c(O)cc(=O)[nH]c12` stands -2.51%; under `COc1cc(/C=C2\SC(=S)N(N3CCOCC3)C2=O)cc(OC)c1OC`, 3.16%. On to `Cc1ccc(C(C)C)c(OCC(=O)NS(=O)(=O)c2ccc(Cl)cc2)c1`, for which the inhibition is -3.31%. In the case of `O=C(c1ccccc1)N1CCN2C(=O)c3ccccc3C12c1ccc(Cl)cc1` (stereo not given), the inhibition was 4.61%. Under `Cc1ccc(C(=O)N2CCN3C(=O)c4ccccc4C23c2ccc(Cl)cc2)cc1` (stereo not given) stands 13.6%; under `COc1cccc(NC(=O)Nc2ccc(Br)cn2)c1`, 4.97%; under `O=c1cc(CSCc2ccc(Cl)cc2)[nH]c(=O)[nH]1`, -3.47%. As for `Cc1[nH][nH]c(=O)c1N=Nc1ccc(Cl)cc1`, the figure is -1.91%. As for `CCCNC(=O)c1onc(CSc2ccc(Cl)cc2)c1C(=O)NCCOC`, the figure is -3.57%; as for `Nn1c(SCc2ccc([N+](=O)[O-])cc2)nc2ccccc2c1=O`, 16.5%. `Nc1c(C(=O)OCC2CCCO2)c2nc3ccccc3nc2n1C1CCCCC1` (stereo not given): the inhibition was 1.24%. Under `CCCCn1c(N)c(C(=O)OCC2CCCO2)c2nc3ccccc3nc21` (stereo not given) stands 15.8%.

For the molecule `CCc1ccccc1N(CC(=O)NC1CCCCC1)C(=O)CNC(=O)c1ccco1`, the inhibition was 2.96%.
